PubChem BioAssay (NCATS)
Values joined by “and” are separate entries in the source; they are usually repeats but may differ in a detail not shown here. Equal entries are not always repeated. Results filed as inconclusive are left out. A number with no mark means an inactive call. Active and inactive are the calls of the source. Calls follow the shape of the full dose curve.

Assay: Cell Viability - HepG2 (AID 433);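 also: potency for ATP loss meaning cytotoxicity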
Conditions: qHTS
In short: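 Cytotoxicity is scored as loss of intracellular ATP in HepG2 cells exposed to compounds for 40 h. Concentration-response curves, normalized to DMSO and 100 uM tamoxifen, give AC50 values.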
Potency is read from the fitted curve at half-maximal effect.

| Structure (SMILES) | Potency |
| --- | --- |
| C[C@H]1CCC[C@H](O)CCCCCc2cc(O)cc(O)c2C(=O)O1 | > 92 µM |
| COC1=CC(=O)O[C@@H](/C=C/c2ccccc2)C1 | > 92 µM |
| CCCCCCCCOC(=O)c1ccccc1C(=O)OCCCCCCCC | > 92 µM |
| O=C/C=C/c1ccccc1 | > 92 µM |
| ClCC1CO1 (stereo not given) | > 92 µM |
| O=C1C2CC=CCC2C(=O)N1SC(Cl)(Cl)Cl (stereo not given) | 40.6 µM (active) and 37.9 µM (active) |
| ClC=C(Cl)Cl | > 92 µM |

Assay: Cell Viability - MRC5 (AID 434);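 also: cells exposed to compound for 40 hours at 37 °C; potency reflects cytotoxicity seen as loss of intracellular ATP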
Conditions: MRC5 lung fibroblast viability, qHTS
In short: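 ATP luminescence read-out (CellTiter-Glo, 20 min RT) after 40 hr, 37 °C compound exposure of 1500 MRC5 cells/well. Data normalized to DMSO (basal) and 100 uM tamoxifen (100% inhibition); AC50 from standard Hill equation.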

| Structure (SMILES) | Potency |
| --- | --- |
| O=Cc1ccco1 | > 92 µM |
| O=C(O)C(Cl)(Cl)Cl | > 92 µM |
| CCCCCl | > 92 µM |
| [O]=[Cr](=[O])([OH])[O][Cr](=[O])(=[O])[OH] | 4.16 µM (active) and 11.5 µM (active) and 9.77 µM (active) |
| S=C=S | > 92 µM |
| CCOC(=O)c1ccccc1C(=O)OCC | > 92 µM |
| O=C1CCO1 | > 92 µM |
| O=[N+]([O-])c1ccccc1 | > 92 µM |
| CC(C)CCON=O | > 92 µM |
| Clc1ccccc1Cl | > 92 µM |
| C[C@H]1CC[C@@H]2[C@@H](C)[C@H]3[C@H](C[C@H]4[C@@H]5CC=C6CC(O[C@@H]7O[C@H](CO)[C@H](O)[C@H](O[C@@H]8O[C@H](CO)[C@@H](O)[C@H](O)[C@H]8O)[C@H]7O[C@H]7O[C@@H](C)[C@H](O)[C@@H](O)[C@H]7O)CC[C@]6(C)[C@H]5CC[C@]34C)N2C1 (stereo not given in full) | 45 µM (active) |
| Oc1cc(Cl)c(Cl)cc1Cl | > 92 µM |
| COc1ccc2c(c1OC)C(=O)OC2C1c2cc3c(cc2CCN1C)OCO3 (stereo not given) | > 92 µM |
| [Cl-].[Cl-].[Hg+2] | 33.4 µM (active) |
| O=CC=O | > 92 µM |
| ClC(Cl)(Cl)Cl | > 92 µM |
| C[C@]12CCC(=O)C[C@@H]1CC[C@@H]1[C@@H]2CC[C@]2(C)[C@@H](O)CC[C@@H]12 | > 92 µM |
| C=CCN=C=S | > 92 µM |
| [O]=[Cd] | > 92 µM |
| O=[N+]([O-])c1ccc(F)c([N+](=O)[O-])c1 | > 92 µM |
| C[C@H]1CCC[C@H](O)CCCCCc2cc(O)cc(O)c2C(=O)O1 | > 92 µM |
| COC1=CC(=O)O[C@@H](/C=C/c2ccccc2)C1 | > 92 µM |
| CCCCCCCCOC(=O)c1ccccc1C(=O)OCCCCCCCC | > 92 µM |
| O=C/C=C/c1ccccc1 | > 92 µM |
| ClCC1CO1 (stereo not given) | > 92 µM |
| O=C1C2CC=CCC2C(=O)N1SC(Cl)(Cl)Cl (stereo not given) | 24.9 µM (active) and 14.7 µM (active) |
| ClC=C(Cl)Cl | > 92 µM |

Assay: Cell Viability - SK-N-SH (AID 435);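 also: compound exposure lasted 40 h at 37 °C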
Conditions: SK-N-SH neuroblastoma cell viability qHTS
In short: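 Cells seeded at 1500 per well and incubated 5 hr at 37 °C. Compound added, then 40 hr at 37 °C. CellTiter-Glo added, 20 min at room temperature, luminescence read.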

| Structure (SMILES) | Potency |
| --- | --- |
| O=Cc1ccco1 | > 92 µM |
| O=C(O)C(Cl)(Cl)Cl | > 92 µM |
| CCCCCl | > 92 µM |
| [O]=[Cr](=[O])([OH])[O][Cr](=[O])(=[O])[OH] | 19.2 µM (active) and 17.1 µM (active) and 3.88 µM (active) |
| S=C=S | > 92 µM |
| CCOC(=O)c1ccccc1C(=O)OCC | > 92 µM |
| O=C1CCO1 | > 92 µM |
| O=[N+]([O-])c1ccccc1 | > 92 µM |
| CC(C)CCON=O | > 92 µM |
| Clc1ccccc1Cl | > 92 µM |
| C[C@H]1CC[C@@H]2[C@@H](C)[C@H]3[C@H](C[C@H]4[C@@H]5CC=C6CC(O[C@@H]7O[C@H](CO)[C@H](O)[C@H](O[C@@H]8O[C@H](CO)[C@@H](O)[C@H](O)[C@H]8O)[C@H]7O[C@H]7O[C@@H](C)[C@H](O)[C@@H](O)[C@H]7O)CC[C@]6(C)[C@H]5CC[C@]34C)N2C1 (stereo not given in full) | 24.8 µM (active) |
| COc1ccc2c(c1OC)C(=O)OC2C1c2cc3c(cc2CCN1C)OCO3 (stereo not given) | > 92 µM |
| [Cl-].[Cl-].[Hg+2] | 16 µM (active) |
| O=CC=O | > 92 µM |
| ClC(Cl)(Cl)Cl | > 92 µM |
| C[C@]12CCC(=O)C[C@@H]1CC[C@@H]1[C@@H]2CC[C@]2(C)[C@@H](O)CC[C@@H]12 | > 92 µM |
| C=CCN=C=S | > 92 µM |
| CC(C)Nc1ccc(Nc2ccccc2)cc1 | 40.5 µM (active) |
| [O]=[Cd] | > 92 µM |
| O=[N+]([O-])c1ccc(F)c([N+](=O)[O-])c1 | 45.7 µM (active) |
| COC1=CC(=O)O[C@@H](/C=C/c2ccccc2)C1 | > 92 µM |
| CCCCCCCCOC(=O)c1ccccc1C(=O)OCCCCCCCC | > 92 µM |
| O=C/C=C/c1ccccc1 | > 92 µM |
| ClCC1CO1 (stereo not given) | > 92 µM |
| O=C1C2CC=CCC2C(=O)N1SC(Cl)(Cl)Cl (stereo not given) | 27.7 µM (active) and 13.2 µM (active) |
| ClC=C(Cl)Cl | > 92 µM |
